Compound activity: PubChem, several laboratories
MLLE-PAM2 inh = inhibitors of PABP1 MLLE–PAM2 peptide binding, primary screen, biochemical, fluorescence polarization, FITC-PAM2, GST-MLLE; inhibition, % at 20 µM; actives 0.36% (n = 360,000); AID 588489, 2011; in the data active means inhibition above about 35%, passing the limit was not always enough;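 further: plate controls were DMSO wells with GST-MLLE for no effect and wells lacking GST-MLLE protein for full effect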
ALR H2O2 inh = inhibitors of human ALR sulfhydryl oxidase, primary screen, biochemical, H2O2 detection, HRP-luminol luminescence, single point. purified ALR, DTT oxidation. inhibition, % (concentration not given with the values). actives 3.8% (n = 290,000);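 active means mean replicate inhibition above about 79%, with every replicate also reaching it, limit read from the data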
Target sequence (P55789 whole entry, looked up): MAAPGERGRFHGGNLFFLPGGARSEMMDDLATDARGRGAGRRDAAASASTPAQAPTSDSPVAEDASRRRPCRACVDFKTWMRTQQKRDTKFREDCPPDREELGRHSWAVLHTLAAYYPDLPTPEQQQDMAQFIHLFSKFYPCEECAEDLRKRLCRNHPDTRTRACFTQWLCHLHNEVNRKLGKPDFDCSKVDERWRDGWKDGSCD
Efflux pump inh = inhibitors of Candida efflux pumps in yeast, primary screen, S. cerevisiae, Nile Red, multiplex; S. cerevisiae Candida pump triplex; actives 0.44% (n = 330,000); AID 485275, 2010; inhibition, % at 10 µM;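 active means plate passing quality check with inhibition over a set limit, or well fluorescence over plate mean plus 4 SD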;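 further: Nile Red retained in pooled yeast measured as flow cytometry median fluorescence; 0% = buffer negative control and 100% = Enniatin B positive control; higher means more Nile Red kept so more efflux inhibition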
PABP FP inh = PABP poly(A) RNA binding inhibitors, primary screen, biochemical, fluorescence polarization, uHTS; Polyadenylate-binding protein 1 (Homo sapiens), P11940; inhibition, % at 35 µM; actives 1% (n = 290,000);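 further: calls also rest on retests at 20 µM and on dose response follow-up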
UBC9 SUMO inh = inhibitors of in vitro SUMOylation cascade, primary screen, biochemical, HTRF, uHTS. HTRF SUMOylation assay, SAE1/SAE2 + UBC9. inhibition, % at 35 µM. actives 0.36% (n = 290,000). SUMO-conjugating enzyme UBC9 (Homo sapiens), P63279; in the data active means inhibition above about 50%, passing the limit was not always enough
Target sequence (P63279 whole entry, looked up): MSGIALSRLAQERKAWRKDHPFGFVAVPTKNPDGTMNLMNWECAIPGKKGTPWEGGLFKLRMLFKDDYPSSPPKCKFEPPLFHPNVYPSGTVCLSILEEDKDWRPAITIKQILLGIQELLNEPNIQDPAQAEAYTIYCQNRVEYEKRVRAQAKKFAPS
eIF4H FP inh = human eIF4H binding inhibitors, primary screen, translation initiation inhibitor project, biochemical, uHTS, fluorescence polarization | eIF4H fluorescence polarization binding assay | inhibition, % at 35 µM | actives 0.94% (n = 290,000) | AID 2012, 2009;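 further: calls also rest on retests at 20 µM and on dose response follow-up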
Yeast cmpd fluor = flagged as fluorescent in efflux inhibitor counter-screen; shares compounds with Efflux pump inh; S. cerevisiae AD/pABC3, compound fluorescence, flow cytometry; fluorescence ratio to DMSO, % at 10 µM; actives 4% (n = 1,700); AID 588517;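 active means fluorescence ratio to DMSO above its plate's cutoff, the plate mean ratio plus 5 SD, cut at about 210% in these data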;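 further: unstained yeast with no Nile Red so the signal is compound autofluorescence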
Mdr1 pump inh = inhibitors of Candida albicans Mdr1 efflux, confirmation, flow cytometry, singleplex, Cherry Pick1 set; shares compounds with Efflux pump inh; S. cerevisiae AD/CaMDR1, Nile Red efflux; inhibition, % at 10 µM; actives 1% (n = 1,700); AID 588518, 2011; in the data active means inhibition above about 26%;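 further: 0% = DMSO vehicle and 100% = reference inhibitor; higher means more Nile Red retained so more efflux inhibition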
Cdr2 pump inh = inhibitors of Candida albicans Cdr2 efflux pump, confirmation, S. cerevisiae AD/CaCDR2, flow cytometry, cherry pick 1, singleplex | shares compounds with Efflux pump inh | Nile Red retention | Nile Red retention ratio vs DMSO, % at 10 µM | actives 4% (n = 1,700); in the data active means Nile Red retention ratio vs DMSO above about 190%;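 further: higher ratio means more blocking of Cdr2 efflux of the dye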
Cdr1 pump inh = inhibitors of Candida albicans Cdr1 efflux pump, confirmation, S. cerevisiae AD/CaCDR1, flow cytometry, cherry pick 1, singleplex. shares compounds with Efflux pump inh. Nile Red efflux. inhibition, % at 10 µM. actives 1% (n = 1,700);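 active means inhibition above the screen-wide mean plus twice its standard deviation, cut at about 32% in these data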
An asterisk follows results filed as active; nt = not tested or not shown; + = active, no number; ! = not confirmed by another sample. A selection: hits, their analogues and other compounds. The true share with any hit is near 4.7%. Unless noted, how the calls were made is not given here.

SMILES	MLLE-PAM2 inh	ALR H2O2 inh	Efflux pump inh	PABP FP inh	UBC9 SUMO inh	eIF4H FP inh	Yeast cmpd fluor	Mdr1 pump inh	Cdr2 pump inh	Cdr1 pump inh
O=C(/C=C/c1c(Cl)cccc1Cl)N1CCN(c2ncccn2)CC1	1	nt	0	7	10	2	nt	nt	nt	nt
Cc1ccc(C)c(OCc2cc(C(=O)N(C)Cc3nccs3)no2)c1	5	-2	0	-5	2	-12	182	1	110	1
CCC1=C(OC(=O)N(CC)CC)N2C(=O)OC(=NCCc3c[nH]c4ccccc34)[C@]2(Cc2ccccc2)[C@H]2C1=CC[C@H]1C(=O)N(CC(=O)OC)C(=O)[C@H]12	-4	-36	7.3*	7	-6	-2	113	2	135	0
CC(CNC(=O)c1ccc(OC2CCN(Cc3ccccn3)CC2)cc1)c1ccccc1 (stereo not given)	-4	nt	5.3*	4	8	-9	102	0	96	0
CCCCCCCCCCCCCCCCn1cc[n+](C)c1	-10	-11	2.7*!	20	14	34	100	0	110	0
Cn1cc([N+](=O)[O-])c(C(=O)Nc2ccn(C34CC5CC(CC(C5)C3)C4)n2)n1	-3	-17	16*	-8	18	-18	114	0	102	0
Cc1ccc(CSc2nnc([C@@H]3CCCN3C(=O)OC(C)(C)C)o2)cc1	5	nt	0	-1	0	1	nt	nt	nt	nt
CC(NS(=O)(=O)c1ccc(Br)cc1)C(c1cccs1)N1CCOCC1 (stereo not given)	3	-1	0	6	19	-4	nt	nt	nt	nt
COc1ccc(N2CC(C(=O)Nc3cc(C)ccn3)CC2=O)cc1 (stereo not given)	-3	-3	0	4	11	6	nt	nt	nt	nt
CCOc1cc(-c2cc(-c3ccc(N)cc3)nc(N)c2C#N)ccc1O	-23	nt	0	-1	24	4	nt	nt	nt	nt
CC1CCc2c(C(=O)Nc3ccc(OC(F)(F)F)cc3)csc2C1 (stereo not given)	-11	-10	19*	6	-22	6	99	0	104	0
CCOC(=O)c1cc2sccc2n1CC(=O)c1ccc2c(c1)OCCO2	20	-3	0.5*	17	-18	3	102	0	95	0
CC1(c2ccc3c(c2)OCCO3)NC(=O)N(CC(=O)Nc2ccccc2)C1=O (stereo not given)	2	-2	0	nt	nt	nt	nt	nt	nt	nt
COc1cccc(C(=O)Nc2cc(C(=O)NCc3ccc(C)cc3)ccc2N2CCC3(CC2)CC(c2cccc(Br)c2)=NO3)c1	-22	0	0	nt	nt	nt	nt	nt	nt	nt
COc1ccc(-c2nc(C(N)=O)c3[nH]c(=O)n(-c4ccccc4OC)c3n2)c(OC)c1	-32	-10	0	2	-3	0	99	0	92	0
COC(=O)[C@H](Cc1ccccc1)NC(=O)c1cc(COc2c(F)cccc2F)on1	0	0	0	7	6	-7	92	0	106	0
CCOC(=O)c1ccc(S(=O)(=O)NNS(=O)(=O)c2ccc(C)cc2)cc1	16	15	2.1*	7	7	1	97	0	101	0
O=C(O)c1ccc(-c2ccc(/C=c3/sc4nc5ccccc5n4c3=O)o2)cc1Cl	-70	8	0.8*	78*	30	78	103	0	148	0
O=C1CC(c2ccc(Cl)cc2)CC(O)=C1C=NCCO (stereo not given)	17	-16	0	-1	-11	6	nt	nt	nt	nt
CCOC(=O)C1CCCCN1S(=O)(=O)c1ccc2c(c1)CC(C)N2C(=O)C1CCC1 (stereo not given)	-2	-3	0	6	11	-1	103	0	96	0
COc1ccc(/C=c2\s/c(=C(/C#N)C(=O)NCc3ccco3)n(-c3ccccc3)c2=O)cc1	-17	32	0.7*	4	32	1	106	0	107	0
CCOc1ccc(CCNC(=O)c2cccc(-n3cnnn3)c2)cc1OCC	-7	-8	0	nt	nt	nt	nt	nt	nt	nt
O=C(O)c1cc(NS(=O)(=O)c2ccc(N3CCCCC3)c([N+](=O)[O-])c2)cc(C(=O)O)c1	-7	2	11*	2	8	-7	103	0	107	0
CC1(C)Cc2c(cnn2-c2ccc(F)cc2)C(NC(=O)c2cnccn2)C1 (stereo not given)	5	nt	6.2*	-2	-13	-1	98	0	100	0
Cn1c(-c2ccccc2O)cc2ccccc21	3	nt	0.2*	37	20	14	100	0	103	0
SMILES	MLLE-PAM2 inh	ALR H2O2 inh	Efflux pump inh	PABP FP inh	UBC9 SUMO inh	eIF4H FP inh	Yeast cmpd fluor	Mdr1 pump inh	Cdr2 pump inh	Cdr1 pump inh
CCOc1ccccc1OCCCC(=O)NNC(=O)c1cc(C)oc1C	10	nt	0	nt	nt	nt	nt	nt	nt	nt
CCOC(=O)c1c(-c2ccc(-c3ccccc3)cc2)csc1NC(=O)CNCCN(C)C	6	nt	2.6*	10	13	-1	116	0	108	0
Cc1cc2nc(C(C)(C)C)c(Cc3ccccc3)n2c(C)c1Br	-11	nt	nt	nt	nt	nt	nt	nt	nt	nt
OCCNCc1ccc(-c2ccccc2)cc1	-3	nt	0	-1	-2	-5	nt	nt	nt	nt
COc1cccc(NC(=O)CSc2nnc(Cc3cccs3)n2-c2ccc(C)cc2)c1	-50	-6	0	1	5	-2	96	0	114	0
CC(C)COC(=O)c1ccccc1N1C(=O)C2C3CCC(C3)C2C1=O (stereo not given)	15	-6	13*	-8	15	6	104	0	94	0
